Whole data set: some 5,000 sequences, median “log2 normalized fluorescence” near 0.089, cut for the highest 2% near 0.81. Many of the other results were omitted from the sample, so the highest values are more common in it than they were.
biological target: MYC (p64);MAX (p21), in MYC:MAX (human;human, UniProt P01106-1;P61244-2 1-439;1-151, |); experiment: protein-binding microarray (anti-MAX antibody); PBM: 15 mM Tris-HCl pH 7.5, 100 mM KCl, 0.075% NP40, 7.5 mM beta-mercaptoethanol, 375 ng/ul BSA, 8 ng/ul poly(dA-dT):(dA-dT), 550 ng complex, 60 min, room tempe; high values mean tight binding; conditions: protein: recombinant;recombinant; tags: 6xHis;6xHis; copies: 1;1; label: 3' end of printed strand (linker) attached to glass slide; dsDNA, one strand shown
Summary of the method: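 Recombinant His-tagged human MYC:MAX or MAX:MAX dimers (550 ng, expressed in E. coli) were incubated for 60 min at room temperature in Tris-KCl buffer, pH 7.5, with NP40, BSA and poly(dA-dT) competitor. The custom Agilent glass array held ~5000 unique 12-nt sequences, each spotted in triplicate and made double-stranded by primer extension. Bound protein was detected with anti-MAX and secondary antibodies and scanned at 543 nm. Binding is reported as log2 normalized fluorescence.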

Sequence of MYC (p64);MAX (p21), in MYC:MAX (P01106 16-454, chain 1 of 2): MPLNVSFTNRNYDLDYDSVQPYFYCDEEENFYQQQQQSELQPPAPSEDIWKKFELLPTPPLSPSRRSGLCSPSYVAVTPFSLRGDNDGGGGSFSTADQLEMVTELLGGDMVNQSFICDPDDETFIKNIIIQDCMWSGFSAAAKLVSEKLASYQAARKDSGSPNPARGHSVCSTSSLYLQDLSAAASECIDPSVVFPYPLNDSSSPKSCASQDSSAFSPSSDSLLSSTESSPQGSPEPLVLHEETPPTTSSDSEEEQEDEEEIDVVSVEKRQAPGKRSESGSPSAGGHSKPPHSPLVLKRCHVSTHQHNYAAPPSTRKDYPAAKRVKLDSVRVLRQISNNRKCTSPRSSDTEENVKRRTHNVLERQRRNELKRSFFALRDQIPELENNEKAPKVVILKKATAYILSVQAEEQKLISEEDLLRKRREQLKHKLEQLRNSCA
Sequence of MYC (p64);MAX (p21), in MYC:MAX (P61244 other isoform, or with tags, fused parts or gaps |, chain 2 of 2): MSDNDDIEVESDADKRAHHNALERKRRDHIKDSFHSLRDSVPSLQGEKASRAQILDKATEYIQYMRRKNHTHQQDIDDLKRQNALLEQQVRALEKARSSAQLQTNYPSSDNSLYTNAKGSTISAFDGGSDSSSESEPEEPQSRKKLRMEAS

Sequence	binding signal
CCGGCTGGCACGTGCTATTAATAGCTAAGATTACTATATCGACG	0.722 log2 normalized fluorescence
CCGGCTGACACGTCATGTTAATAGCTAAGATTACTATATCGACG	0.5 log2 normalized fluorescence
CCGGCTGAACCTACGTATTAATAGCTAAGATTACTATATCGACG	0.131 log2 normalized fluorescence
CCGGCAGGCACGTGGTATTAATAGCTAAGATTACTATATCGACG	0.815 log2 normalized fluorescence
CCGGCTCACACGTGGTTTTAATAGCTAAGATTACTATATCGACG	0.78 log2 normalized fluorescence
CCGGCAGACATGGGGTATTAATAGCTAAGATTACTATATCGACG	0.458 log2 normalized fluorescence
CCGGCTGATGAGACGTATTAATAGCTAAGATTACTATATCGACG	-0.0198 log2 normalized fluorescence
CCGGCTTACACGTGCTATTAATAGCTAAGATTACTATATCGACG	1.02 log2 normalized fluorescence
CCGGCTGACGAGATGTATTAATAGCTAAGATTACTATATCGACG	0.0764 log2 normalized fluorescence
CCGGCTAACACGTGCTTTTAATAGCTAAGATTACTATATCGACG	0.969 log2 normalized fluorescence
CCGGCTAGCACGTGTTTTTAATAGCTAAGATTACTATATCGACG	0.813 log2 normalized fluorescence
CCGGCTGACACGTGCTGTTAATAGCTAAGATTACTATATCGACG	0.743 log2 normalized fluorescence
CCGGCAGTCACGTGGTATTAATAGCTAAGATTACTATATCGACG	0.893 log2 normalized fluorescence
CCGGCTGAAGACCTGTATTAATAGCTAAGATTACTATATCGACG	0.0334 log2 normalized fluorescence
CCGGCTGAAGGACTGTATTAATAGCTAAGATTACTATATCGACG	0.0114 log2 normalized fluorescence
CCGGCTGCCACGAGGAATTAATAGCTAAGATTACTATATCGACG	0.707 log2 normalized fluorescence
CCGGCTGAGGACCGGTATTAATAGCTAAGATTACTATATCGACG	-0.014 log2 normalized fluorescence
CCGGCTGACCACCCGTATTAATAGCTAAGATTACTATATCGACG	0.348 log2 normalized fluorescence
CCGGCAGACACGAGGTTTTAATAGCTAAGATTACTATATCGACG	0.64 log2 normalized fluorescence

Sequence	binding signal
CCGGCTGCCACGTCGTATTAATAGCTAAGATTACTATATCGACG	0.37 log2 normalized fluorescence
CCGGCTGATCAAGGGTATTAATAGCTAAGATTACTATATCGACG	0.0432 log2 normalized fluorescence
CCGGCTGAGGTTTGGTATTAATAGCTAAGATTACTATATCGACG	-0.0536 log2 normalized fluorescence
CCGGCTTGCACTTGGTATTAATAGCTAAGATTACTATATCGACG	0.318 log2 normalized fluorescence
CCGGCTGAAGGACCGTATTAATAGCTAAGATTACTATATCGACG	0.0673 log2 normalized fluorescence
CCGGCTAACACGTGGAATTAATAGCTAAGATTACTATATCGACG	0.812 log2 normalized fluorescence
CCGGCTGAAGGGGGGTATTAATAGCTAAGATTACTATATCGACG	0.855 log2 normalized fluorescence
CCGGCTGACGCGTCGTATTAATAGCTAAGATTACTATATCGACG	0.46 log2 normalized fluorescence
CCGGCGGACACGTGGTATTAATAGCTAAGATTACTATATCGACG	0.99 log2 normalized fluorescence
CCGGCTGACACGTGGGATTAATAGCTAAGATTACTATATCGACG	0.669 log2 normalized fluorescence
CCGGCTGACAGCAAGTATTAATAGCTAAGATTACTATATCGACG	0.286 log2 normalized fluorescence
CCGGCTGAGACGTGGTCTTAATAGCTAAGATTACTATATCGACG	0.229 log2 normalized fluorescence
CCGGCTTAATCGTGGTATTAATAGCTAAGATTACTATATCGACG	0.374 log2 normalized fluorescence
CCGGCTAACACGCGGTCTTAATAGCTAAGATTACTATATCGACG	0.739 log2 normalized fluorescence
CCGGCTGACCTGACGTATTAATAGCTAAGATTACTATATCGACG	0.202 log2 normalized fluorescence
CCGGCTGAACGCTAGTATTAATAGCTAAGATTACTATATCGACG	0.178 log2 normalized fluorescence
CCGGCTGACACGTGGATTTAATAGCTAAGATTACTATATCGACG	0.893 log2 normalized fluorescence
CCGGCGTACACGTGGTCTTAATAGCTAAGATTACTATATCGACG	0.89 log2 normalized fluorescence
CCGGCAAATACGTGGTATTAATAGCTAAGATTACTATATCGACG	0.556 log2 normalized fluorescence

Sequence	binding signal
CCGGCTGACGGATGGTATTAATAGCTAAGATTACTATATCGACG	0.302 log2 normalized fluorescence
CCGGCGGGCACGTGGTCTTAATAGCTAAGATTACTATATCGACG	0.929 log2 normalized fluorescence
CCGGCTGACGCACTGTATTAATAGCTAAGATTACTATATCGACG	0.457 log2 normalized fluorescence
CCGGCTGCCACGTAGTGTTAATAGCTAAGATTACTATATCGACG	0.23 log2 normalized fluorescence
CCGGCTGACGGACAGTATTAATAGCTAAGATTACTATATCGACG	0.124 log2 normalized fluorescence
CCGGCGGACACGTGTGATTAATAGCTAAGATTACTATATCGACG	0.779 log2 normalized fluorescence
CCGGCGGGCACGTGGGATTAATAGCTAAGATTACTATATCGACG	0.986 log2 normalized fluorescence
CCGGCTTACAAGTGTTATTAATAGCTAAGATTACTATATCGACG	0.479 log2 normalized fluorescence
CCGGCAGACACGAGGTATTAATAGCTAAGATTACTATATCGACG	0.93 log2 normalized fluorescence
CCGGCTGATATGACGTATTAATAGCTAAGATTACTATATCGACG	0.0181 log2 normalized fluorescence
CCGGCCGACACGTGGGCTTAATAGCTAAGATTACTATATCGACG	0.893 log2 normalized fluorescence
CCGGCTGAGCGCAGGTATTAATAGCTAAGATTACTATATCGACG	0.113 log2 normalized fluorescence
CCGGCTGACCTGTTGTATTAATAGCTAAGATTACTATATCGACG	0.216 log2 normalized fluorescence
CCGGCTGATTTAATGTATTAATAGCTAAGATTACTATATCGACG	0.0643 log2 normalized fluorescence
CCGGCTGAGGACGAGTATTAATAGCTAAGATTACTATATCGACG	-0.00251 log2 normalized fluorescence
CCGGCTGACCGCGGGTATTAATAGCTAAGATTACTATATCGACG	0.33 log2 normalized fluorescence
CCGGCTCACATGTGGTATTAATAGCTAAGATTACTATATCGACG	0.918 log2 normalized fluorescence
CCGGCTGACTCGTGCTGTTAATAGCTAAGATTACTATATCGACG	0.41 log2 normalized fluorescence

From PMC5515408, “Sequence-specific DNA binding by MYC/MAX to low-affinity non-E-box motifs”
